Structures are written as SMILES. Compounds without any hit were thinned out: in the full panel of roughly 83,000, 20% have a hit.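 Cell lines were cultured in 96-well plates, exposed to a single compound concentration, and assessed for percent growth 48 hours later.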 A number with no mark means an inactive call. The source made the active and inactive calls. The calls were made as follows: active = growth percent below 10; inactive = the rest.

The first assay relates to OVCAR-8 ovarian. The experiment in a line: NCI-60 one-dose screen, 48 h (100 = growth as untreated, 0 = no growth, -100 = all killed). The conditions noted are these: 10 µM.
As for `CN(C)CCN(Cc1ccccc1)c1ccc2ccccc2n1`, the growth was 102%. Consider `C1CN(CC2CCC(CN3CCOCC3)O2)CCO1` (configuration not stated), for which the growth was 104%. With `N#CC1=C(N)Oc2cc(N)ccc2C1c1cccnc1` (configuration not stated), the growth is 106%. Consider `CCOC(=O)c1cc(C(=O)c2cc(OC)cc(OC)c2)n2nc(C)ccc12`, for which the growth was 29.7%. With `COc1cc(C)ccc1Oc1nc(Nc2ccc(N3CCOCC3)cc2)ncc1NC(=O)Nc1cc(C(F)(F)F)cc(C(F)(F)F)c1`, the growth is 44.3%. Take `COc1ccc(/C=C2\CCCC3C2=Nc2ccccc2NC3c2ccc(OC)cc2)cc1` (configuration not stated): the growth is 85.1%. As to `O=C(CC(CC(=O)c1ccccc1)c1ccccc1O)c1ccccc1`, the growth is 95.9%.

For `C=C(C)[C@@H]1CC[C@]2(COCCC#N)CC[C@]3(C)[C@H](CC[C@@H]4[C@@]5(C)Cc6c([nH]c7ccccc67)C(C)(C)[C@@H]5CC[C@]43C)[C@@H]12`, the growth is 107%.

For `Fc1ccc2[nH]cc(-c3nc(-c4ccsc4)cs3)c2c1`, the growth is 94.4%.

Turning to `COc1cc(-c2nn(-c3cccc(NC(=O)CCN4CCN(Cc5ccccc5)CC4)c3)cc2-c2ccncc2)ccc1Cl`, the growth is 12.7%.

Take `Cc1cc(=O)n2nnc3cc(Cl)c(Cl)cc3n12`: the growth was 106%. Take `O=C(/C=C/C=C/c1c(C2CC2)nc2ccccc2c1-c1ccc(F)cc1)c1cccs1`: the growth was 18.1%.

For the molecule `CC(=O)[C@H]1CC[C@]2(C)[C@@H]1CC[C@@H]1[C@@]3(C)CC(CCC#N)(CCC#N)C(=O)C(C)(C)[C@@H]3CC[C@]12C`, the growth was 106%. Consider `CCNCC(=O)Nc1ccc(C(=O)OCC)cc1`, for which the growth was 103%. As to `S=C(NCc1ccccc1)NCc1ccccc1`, the growth is 94.7%. As for `NNC(=O)Oc1c(Cl)cc(Cl)cc1[N+](=O)[O-]`, the growth is 109%. Same read-out and setting: the value for `CCN(CC)CCOc1ccc2c(c1O)C(=O)c1ccccc1C2=O` was 62.4%; that for `S=C(SSC(=S)N(c1ccccc1)c1ccccc1)N(c1ccccc1)c1ccccc1` was 89.8%.

A further assay has as its system OVCAR-5 ovarian. The description is as above. Particulars: 10 µM.
As to `CCc1ccc(-c2ccc(-n3nc(C)c4c(N)nc(Cc5ccccc5)nc43)cc2)cc1`, the growth was 73.5%. Still for that read-out and setting: the value for `O=C(Nc1ccc(F)cc1)c1cc2ccccc2cc1O` was 100%; that for `Nc1nccc(OCCO)n1` was 101%.

As to `O=C(CCCCNC(=O)c1nc(-c2ccccc2)n(-c2ccccc2)n1)NO`, the growth was 85%. Turning to `COc1cc(-c2nn(-c3ccc(NC(=O)NCCNS(=O)(=O)c4ccc(F)cc4)cc3)cc2-c2ccncc2)ccc1Cl`, the growth is 27.1%. For the molecule `O=C(Nc1ccc2c(O)cc(S(=O)(=O)O)cc2c1)c1ccc([N+](=O)[O-])cc1`, the growth is 101%. With `COC(=O)C1(O)NC(=C(C#N)C#N)C(C#N)=C1C(=O)c1ccc(OC)c(OC)c1` (configuration not stated), the growth is 111%.

For `C=CCn1c(SCC(=O)Nc2ccc(C(=O)/C=C/c3ccc(OC)cc3)cc2)nnc1-c1ccc(OC)c(OC)c1`, the growth was 110%. The same measure, in the same setting: the value for `COc1cc(NC(=O)Nc2cnc(Nc3ccc(N4CCOCC4)cc3)nc2Oc2cccc(OC)c2)cc(OC)c1` was 96.5%; that for `O=C(CCl)Nc1ccc(Cc2ccc(NC(=O)CCl)cc2)cc1` was 9.56% (active); that for `Cc1nn(-c2ccc(-c3ccc(OC(F)(F)F)cc3)cc2)c2nc(Cc3ccccc3)nc(N)c12` was 57.6%.

With `O=C(Nc1nc(-c2ccccc2)nc2c1sc(=S)n2-c1ccccc1)C(F)(F)F`, the growth is 105%. Consider `S=c1cnc2ccccc2[nH]1`, for which the growth is 104%.

As to `O=C(CSc1nnc(-c2ccc(Cl)cc2)o1)Nc1ccc(C(=O)/C=C/c2ccc(Cl)cc2)cc1`, the growth was 110%.

`CN(C)CCN(Cc1ccccc1)c1ccc2ccccc2n1`: the growth was 95%. For the molecule `CCN(CC)CCOc1cccc2c1C(=O)c1cccc(OCCN(CC)CC)c1C2=O`, the growth was 55.5%.

As to `O=C(NCCCNS(=O)(=O)c1ccc(Cl)cc1)Nc1ccc(-n2cc(-c3ccncc3)c(-c3ccc(Cl)c(O)c3)n2)cc1`, the growth was 70.8%. Turning to `C1CN(CC2CCC(CN3CCOCC3)O2)CCO1` (configuration not stated), the growth was 109%. Regarding `NC(N)=N/N=C(\c1ccccc1)C(O)c1ccccc1` (configuration not stated), the growth was 112%. In the case of `N#CC1=C(N)Oc2cc(N)ccc2C1c1cccnc1` (configuration not stated), the growth was 103%. For `CCOC(=O)c1cc(C(=O)c2cc(OC)cc(OC)c2)n2nc(C)ccc12`, the growth is 59.6%.

Consider `COc1cc(C)ccc1Oc1nc(Nc2ccc(N3CCOCC3)cc2)ncc1NC(=O)Nc1cc(C(F)(F)F)cc(C(F)(F)F)c1`, for which the growth is 106%. Consider `COc1ccc(/C=C2\CCCC3C2=Nc2ccccc2NC3c2ccc(OC)cc2)cc1` (configuration not stated), for which the growth was 127%. Consider `CCN(CC)CC(=O)N(CC)c1ccc(C)c(Cl)c1`, for which the growth was 104%. As for `O=C(CC(CC(=O)c1ccccc1)c1ccccc1O)c1ccccc1`, the growth was 96.9%. `C=C(C)[C@@H]1CC[C@]2(COCCC#N)CC[C@]3(C)[C@H](CC[C@@H]4[C@@]5(C)Cc6c([nH]c7ccccc67)C(C)(C)[C@@H]5CC[C@]43C)[C@@H]12`: the growth is 89.3%.

`Fc1ccc2[nH]cc(-c3nc(-c4ccsc4)cs3)c2c1`: the growth is 107%.

As for `COc1cc(-c2nn(-c3cccc(NC(=O)CCN4CCN(Cc5ccccc5)CC4)c3)cc2-c2ccncc2)ccc1Cl`, the growth was 22.9%. In the case of `Cc1cc(=O)n2nnc3cc(Cl)c(Cl)cc3n12`, the growth was 107%.

In the case of `O=C(/C=C/C=C/c1c(C2CC2)nc2ccccc2c1-c1ccc(F)cc1)c1cccs1`, the growth was 1.66% (active). For the molecule `CC(=O)[C@H]1CC[C@]2(C)[C@@H]1CC[C@@H]1[C@@]3(C)CC(CCC#N)(CCC#N)C(=O)C(C)(C)[C@@H]3CC[C@]12C`, the growth is 88.5%.

`CCNCC(=O)Nc1ccc(C(=O)OCC)cc1`: the growth is 103%. For the molecule `S=C(NCc1ccccc1)NCc1ccccc1`, the growth is 108%. On to `NNC(=O)Oc1c(Cl)cc(Cl)cc1[N+](=O)[O-]`, for which the growth was 104%.

Regarding `CN1CCN(CCC(=O)Nc2cccc(-n3cc(-c4ccncc4)c(-c4ccc(Cl)c(O)c4)n3)c2)CC1`, the growth is 67.7%. Still for that read-out and setting: with `O=S(=O)(O)c1cccc(Nc2ccc3ccccc3c2)c1` the figure was 106%. Same read-out and setting: the value for `CCN(CC)CCOc1ccc2c(c1O)C(=O)c1ccccc1C2=O` was 104%; that for `S=C(SSC(=S)N(c1ccccc1)c1ccccc1)N(c1ccccc1)c1ccccc1` was 111%.

Turning to `CN1CCN(CC(=O)Nc2cccc(-n3cc(-c4ccncc4)c(-c4ccc(Cl)c(O)c4)n3)c2)CC1`, the growth is 68.2%.

Source of the values: PubChem BioAssay (NCI).
